Among the data in PubChem BioAssay (NCATS) are activation and Potency values, retold here.

Results filed as inconclusive are left out. Where a call stands in place of a potency, no number is given. Active and inactive are the calls of the source. Calls come from the whole dose curve; as a rule, active = well fitted curve in the direction sought with a large enough effect; inconclusive = small, poorly fitted or top-dose-only effect, or another doubt; inactive = no such curve, though single readings can be large; an effect the other way counts as inactive or inconclusive.

Test [1] concerns the target Cellular tumor antigen p53 (Homo sapiens) (UniProt P04637). Description: Primary qHTS for small molecule compounds that upregulate eGFP-tagged delta133p53alpha (in N-terminal) cells. (AID 2060322). For activation: series mostly up to about 56 µM. Note: nearly all actives have a fitted effect of over 75% in size. Note: potency is the fitted concentration of half-maximal effect. Particulars: NCI-H358 eGFP-delta133p53alpha fluorescence, 24 h; activation: hits give high values. The gist of the method:
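NCI-H358 cells pre-induced 24 h with 10 ng/ml doxycycline to express N-terminal eGFP-delta133p53alpha, then dosed 24 h at 37C without doxycycline; fixed, Hoechst-stained, GFP intensity by laser scanning cytometry, normalized to DMSO (0%) and 57.5 uM 5-azacytidine (100%).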
A general note: qHTS replaces the single test concentration by a dilution series.

Test [2] deals with Aldehyde dehydrogenase, mitochondrial (Homo sapiens) (UniProt P05091). Description: qHTS for Inhibitors of the Aldehyde Dehydrogenase Family (ALDH2) Primary screen (AID 2061308). Note: nearly all actives have a fitted effect of over 55% in size.

Chain of Cellular tumor antigen p53 (Homo sapiens) (P04637 whole entry, looked up): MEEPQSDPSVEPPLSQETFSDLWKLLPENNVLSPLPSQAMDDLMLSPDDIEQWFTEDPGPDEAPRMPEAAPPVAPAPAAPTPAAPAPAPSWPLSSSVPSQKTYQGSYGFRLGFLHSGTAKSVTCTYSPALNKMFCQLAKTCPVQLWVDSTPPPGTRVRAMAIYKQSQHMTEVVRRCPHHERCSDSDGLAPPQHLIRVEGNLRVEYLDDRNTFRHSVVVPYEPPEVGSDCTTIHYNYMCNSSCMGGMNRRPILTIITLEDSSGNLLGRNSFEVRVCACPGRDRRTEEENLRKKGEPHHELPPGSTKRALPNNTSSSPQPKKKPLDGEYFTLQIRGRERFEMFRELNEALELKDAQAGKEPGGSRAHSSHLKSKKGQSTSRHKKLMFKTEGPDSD

On to `C=C1CC[C@H]2[C@@](C)(CCC(O)[C@@]2(C)CO)[C@@H]1C/C=C(/C(=O)O)C(O)CO` (stereo not given in full), for which the activation in test [1] was -16.1% (inactive). For the same compound, the Potency entry in test [2] is “inactive”.

For the compound `C[C@@H]1O[C@@H](O[C@H]2[C@H](OC(C#N)c3ccc(O)cc3)O[C@H](CO)[C@@H](O)[C@@H]2O)[C@H](O)[C@H](O)[C@H]1O` (stereo not given in full), the activation in test [1] was -19.8% (inactive). In test [2], the Potency entry was “inactive”.

Regarding `COc1cc([C@H]2OC[C@](O)(Cc3ccc(O[C@@H]4O[C@H](CO)[C@@H](O)[C@H](O)[C@H]4O)c(OC)c3)[C@@H]2CO)ccc1O`, in test [1], the activation is -1.53% (inactive). Also, in test [2], the Potency result is “inactive”.

As to `O=C(/C=C/N1C[C@@H]2C[C@@H]1CN2c1ccccn1)c1ccccc1O`, the activation in test [1] was -4.33% (inactive). Also, the Potency result in test [2] was “inactive”.

As for `C[C@@H]1O[C@@H](O[C@H]2[C@@H]3C=CO[C@@H](O[C@@H]4O[C@H](CO)[C@@H](O)[C@H](O)[C@H]4O)[C@@H]3[C@@]3(CO)O[C@@H]23)[C@H](O)[C@H](OC(=O)/C=C/c2ccc(O)c(O)c2)[C@H]1O`, in test [1], the activation was 2.29% (inactive). Also, in test [2], the Potency entry is “inactive”.

With `COc1cc(C(=O)OCC2=CCC3C(C(=O)O)=COC(O[C@@H]4O[C@H](CO)[C@@H](O)[C@H](O)[C@H]4O)C23)ccc1O` (stereo not given in full), the activation in test [1] was -9.82% (inactive). Also, the Potency result in test [2] is “inactive”.

Turning to `C=C1CC[C@@H]2[C@](C)(CO)[C@H](O)CC[C@@]2(C)[C@@H]1CC(O)C1=CCOC1=O` (stereo not given in full), the activation in test [1] is -5.34% (inactive). Besides, the Potency result in test [2] was “inactive”.

Consider `O=C(OC[C@H]1O[C@@H](Oc2ccccc2CO)[C@H](O)[C@@H](O)[C@@H]1O)c1ccccc1`, for which the activation in test [1] was 7.63% (inactive). The Potency result in test [2] is “inactive”.

As to `O=C(/C=C/c1ccc(O)c(O)c1)O[C@H]1[C@@H]2C=CO[C@@H](O[C@@H]3O[C@H](CO)[C@@H](O)[C@H](O)[C@H]3O)[C@@H]2[C@@]2(CO)O[C@@H]12`, the activation in test [1] was 22.3% (inactive). The Potency result in test [2] was “inactive”.

For the compound `O=C(/C=C/c1ccc(O)c(O)c1)OC[C@H]1O[C@@H](OC2CCCCC2O)[C@H](O)[C@@H](O)[C@@H]1O` (stereo not given in full), in test [1], the activation was -3.05% (inactive). The Potency entry in test [2] is “inactive”.

Consider `NC(=O)[C@@H]1CC[C@H](c2ccc(OCc3ccccc3F)cc2)N1`, for which the activation in test [1] was -11.6% (inactive). The Potency result in test [2] is “inactive”.

For the compound `C=C[C@H]1[C@H](O[C@@H]2O[C@H](CO)[C@@H](O)[C@H](OC(=O)/C=C/c3ccc(O)c(OC)c3)[C@H]2O)OC=C2C(=O)OCC[C@]21O`, in test [1], the activation is -1.53% (inactive). For the same compound, the Potency entry in test [2] is “inactive”.

Take `COc1cc(C(=O)O)ccc1OC1OC(CO)C(O)C(O)C1O` (stereo not given): the activation in test [1] is 10.7% (inactive). The Potency result in test [2] was “inactive”.

`CC(=O)N[C@H]1[C@H](O[C@H]2CC[C@@]3(C)C(CC[C@]4(C)C3CC=C3C5CC(C)(C)CC[C@]5(C(=O)O)[C@H](O[C@@H]5O[C@H](CO)[C@@H](O)[C@H](O)[C@H]5O)C[C@]34C)C2(C)C)O[C@H](CO[C@@H]2OC[C@H](O)[C@H](O)[C@H]2O[C@@H]2OC[C@@H](O)[C@H](O)[C@H]2O)[C@@H](O)[C@@H]1O` (stereo not given in full): the activation in test [1] was -9.16% (inactive). Further, in test [2], the Potency entry is “inactive”.

Regarding `CC1(O)CCC2C(C(=O)O)=COC(OC3OC(CO)C(O)C(O)C3OC(=O)/C=C/c3ccc(O)cc3)C21` (stereo not given), in test [1], the activation is -16% (inactive). For the same compound, in test [2], the Potency entry is “inactive”.

In the case of `O=C(OC[C@H]1O[C@H](O[C@]2(CO)O[C@H](CO)[C@@H](O)[C@@H]2O)[C@H](O)[C@@H](O)[C@@H]1O)c1ccccc1`, the activation in test [1] is 0.763% (inactive). In addition, the Potency entry in test [2] is “inactive”.

For the compound `C[C@]1(C2CCCC2)Cc2cc(OCC(=O)O)c(Cl)c(Cl)c2C1=O`, the activation in test [1] was -3.67% (inactive). In test [2], the Potency entry was “inactive”.

Consider `COc1cc2c(cc1O)C1(OC)Cc3ccc4c(c3C1N(C)CC2)OCO4` (stereo not given), for which the activation in test [1] is 20.5% (inactive). Also, the Potency result in test [2] is “inactive”.

`CC(C)S(=O)(=O)N[C@H]1CCOC[C@@H]1c1ccc(-c2ccc(C#N)s2)cc1`: the activation in test [1] was -15% (inactive). Besides, the Potency result in test [2] is “inactive”.

For `COc1cc2c(cc1O)C1(Cc3ccc4c(c3C1O)OCO4)[N+](C)([O-])CC2` (stereo not given), the activation in test [1] is -8.04% (inactive). The Potency result in test [2] was “inactive”.

`CC/C=C\C(O)C(O)C1=C(C)C(=O)C2(O1)C(=O)NC(OC)(C(=O)c1ccccc1)C2O` (stereo not given): in test [1], the activation is 0.763% (inactive). Further, in test [2], the Potency entry is “inactive”.

With `Cc1cc(N(C)C)ccc1-c1nc2ccc(-c3nc4ccc(N5CCN(C)CC5)cc4[nH]3)cc2[nH]1`, the Potency in test [1] was 30.1 µM (active). Moreover, in test [2], the Potency entry is “inactive”.

Consider `CC(CNS(=O)(=O)C(C)C)c1ccc(-c2ccc(C#N)cc2)cc1` (stereo not given), for which, in test [1], the activation was -9% (inactive). In addition, the Potency entry in test [2] is “inactive”.

Consider `C=C(C)Cn1c(SCC(=O)c2cccs2)nc2sc3c(c2c1=O)CCCC3`, for which the activation in test [1] was -5.73% (inactive). For the same compound, the Potency entry in test [2] was “inactive”.

As for `C=CCC1=C[C@]2(OC)[C@H](C)[C@@H](c3ccc(O)c(OC)c3)O[C@]2(OC)CC1=O`, in test [1], the activation is -15.2% (inactive). The Potency entry in test [2] is “inactive”.
